In PubChem BioAssay (NCATS) one finds Potency data, which are given here for 30 molecules.

Assay [1] in a line: qHTS for Inhibitors of the Functional Ribonucleoprotein Complex (vRNP) of Lassa (LASV) Arenavirus: LASV Primary Screen - GLuc reporter signal (AID 1347082; calls by dose curve; tested in HEK293 reporter line; further: nearly all actives have a fitted effect of over 60% in size).
Assay [2] in a line: qHTS for Inhibitors of the Functional Ribonucleoprotein Complex (vRNP) of Lassa (LASV) Arenavirus: Viability assay - alamar blue signal for LASV Primary Screen (AID 1347083; calls by dose curve; tested in HEK293 reporter line; further: nearly all actives have a fitted effect of over 80% in size).
The nature of assay [3]: qHTS for Inhibitors of the Functional Ribonucleoprotein Complex (vRNP) of Lymphocytic Choriomeningitis Arenaviruses (LCMV): Viability assay - alamar blue signal for LCMV Primary Screen (AID 1347085; calls by dose curve; tested in HEK293 reporter line; further: nearly all actives have a fitted effect of over 80% in size).
In assay [4] the target is Nucleoprotein (Lymphocytic choriomeningitis virus (strain Armstrong)) (UniProt P09992). In words: qHTS for Inhibitors of the Functional Ribonucleoprotein Complex (vRNP) of Lymphocytic Choriomeningitis Arenaviruses (LCMV): LCMV Primary Screen - GLuc reporter signal (AID 1347086). Further: nearly all actives have a fitted effect of over 70% in size.
Nucleoprotein (Lymphocytic choriomeningitis virus (strain Armstrong)), sequence (P09992 whole entry, looked up): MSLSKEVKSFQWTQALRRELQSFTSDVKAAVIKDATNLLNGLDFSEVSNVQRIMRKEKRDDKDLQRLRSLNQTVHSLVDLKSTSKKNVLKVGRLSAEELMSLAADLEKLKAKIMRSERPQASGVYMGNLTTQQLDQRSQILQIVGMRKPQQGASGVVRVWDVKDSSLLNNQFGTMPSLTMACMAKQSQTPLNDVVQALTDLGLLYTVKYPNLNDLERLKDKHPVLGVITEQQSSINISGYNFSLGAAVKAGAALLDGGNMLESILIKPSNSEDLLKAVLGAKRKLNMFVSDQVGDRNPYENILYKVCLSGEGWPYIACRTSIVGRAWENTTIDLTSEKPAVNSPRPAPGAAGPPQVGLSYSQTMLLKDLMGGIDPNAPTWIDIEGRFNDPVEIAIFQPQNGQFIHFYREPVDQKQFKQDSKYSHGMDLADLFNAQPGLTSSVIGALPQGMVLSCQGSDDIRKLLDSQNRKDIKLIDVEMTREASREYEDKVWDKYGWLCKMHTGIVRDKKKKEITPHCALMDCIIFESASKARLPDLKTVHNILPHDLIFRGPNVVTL

Inconclusive results are not listed. Values without a mark were called inactive. The source made the active and inactive calls. Unless noted, the call rests on the fitted dose curve.
Potency means the concentration at half of the fitted maximal effect.

Regarding `CC(=O)OCC(=O)[C@@]1(O)CC[C@H]2[C@@H]3CCC4=CC(=O)C=C[C@]4(C)[C@@H]3[C@@H](O)C[C@@]21C`, the Potency result in assay [1], in assay [2], in assay [3] and in assay [4] was “inactive” in each case.
On to `CNC(=O)c1ccccc1Sc1ccc2c(C=Cc3ccccn3)n[nH]c2c1`, for which the Potency result in assay [1], in assay [3] and in assay [4] was “inactive” throughout. For the same molecule, in assay [2], the Potency was 17.2 µM (active).
As for `CC(C)=CCOc1ccc2ccc(=O)oc2c1`, the Potency entry in assay [1], in assay [2], in assay [3] and in assay [4] was “inactive” each time.
Consider `C=C(CC1CC(O)[C@]2(C)OC3CC4OC5C[C@]6(C)O[C@]7(C)CCC8OC9C[C@]%10(C)OC%11C(C)=CC(=O)OC%11CC%10OC9C[C@@H](C)C8OC7CC6O[C@]5(C)C/C=C\C4OC3CC2O1)C(=O)O` (stereo not given in full), for which the Potency entry in assay [1], in assay [2], in assay [3] and in assay [4] was “inactive” each time.
For `CC1=C[C@H](O)CC(C)(C)[C@H]1/C=C/C(C)=C/C=C/C(C)=C/C=C/C=C(C)/C=C/C=C(C)/C=C/C1=C(C)C[C@@H](O)CC1(C)C`, the Potency result in assay [1], in assay [2], in assay [3] and in assay [4] was “inactive” throughout.
In the case of `CCCCCCCCCCCC(=O)c1c(O)cccc1O`, the Potency entry in assay [1], in assay [2], in assay [3] and in assay [4] was “inactive” throughout.
In the case of `COc1ccc([C@@H]2CC(=O)c3c(O)cc(O[C@@H]4O[C@H](CO)[C@@H](O)[C@H](O)[C@H]4O[C@@H]4O[C@@H](C)[C@H](O)[C@@H](O)[C@H]4O)cc3O2)cc1`, the Potency result in assay [1], in assay [2], in assay [3] and in assay [4] was “inactive” in each case.
Take `CC(C)(O[C@@H]1O[C@H](CO)[C@@H](O)[C@H](O)[C@H]1O)[C@H]1Cc2cc3ccc(=O)oc3cc2O1`: the Potency result in assay [1], in assay [2], in assay [3] and in assay [4] was “inactive” each time.
On to `COc1c(-c2ccc(O)cc2)oc2cc(O)cc(O)c2c1=O`, for which the Potency result in assay [1], in assay [2], in assay [3] and in assay [4] was “inactive” each time.
For `O=C1O/C(=C\c2ccc(O)cc2)C(O)=C1c1ccc(O)cc1`, the Potency entry in assay [1], in assay [2], in assay [3] and in assay [4] was “inactive” each time.
As for `Nc1nc(Cl)nc2c1ncn2[C@@H]1O[C@H](CO)C(O)[C@H]1O` (stereo not given in full), the Potency entry in assay [1], in assay [2], in assay [3] and in assay [4] was “inactive” throughout.
Regarding `C[C@H](CCC(=O)NCC(=O)O)[C@H]1CC[C@H]2[C@@H]3[C@H](O)C[C@@H]4C[C@H](O)CC[C@]4(C)[C@H]3C[C@H](O)[C@]12C`, the Potency entry in assay [1], in assay [2], in assay [3] and in assay [4] was “inactive” each time.
In the case of `CC/C=C\CC1=C(C)CCC1=O`, the Potency entry in assay [1], in assay [2], in assay [3] and in assay [4] was “inactive” in each case.
Take `Cc1ccc(-c2ccccc2)cc1`: the Potency entry in assay [1], in assay [2], in assay [3] and in assay [4] was “inactive” throughout.
`C[C@H]1C[C@@H]2[C@@H]([C@@H](O)C[C@@]3(C)[C@H]2CC[C@]3(O)C(=O)CO)[C@@]2(C)C=CC(=O)C=C12`: the Potency entry in assay [1], in assay [2], in assay [3] and in assay [4] was “inactive” each time.
In the case of `C=C(C)[C@@H](O)COc1c2ccoc2cc2oc(=O)ccc12`, the Potency entry in assay [1], in assay [2], in assay [3] and in assay [4] was “inactive” in each case.
For the molecule `CC(=O)c1c(O)cccc1O`, the Potency entry in assay [1], in assay [2], in assay [3] and in assay [4] was “inactive” throughout.
For `CCCCCCC(CO)CCCC` (stereo not given), the Potency result in assay [1], in assay [2], in assay [3] and in assay [4] was “inactive” throughout.
As to `Cc1ccc(C(C)C)cc1O`, the Potency result in assay [1], in assay [2], in assay [3] and in assay [4] was “inactive” throughout.
For the molecule `COc1cccc(OC)c1C(=O)O`, the Potency result in assay [1], in assay [2], in assay [3] and in assay [4] was “inactive” throughout.
Take `O=C(O)c1cccc(Br)c1`: the Potency result in assay [1], in assay [2], in assay [3] and in assay [4] was “inactive” throughout.
For the molecule `C=C1C2C[C@H](O)C(C)(C)[C@@]2(O)[C@H](O)C[C@]23C[C@@](C)(O)[C@H](CC[C@H]12)[C@H]3OC(C)=O` (stereo not given in full), the Potency entry in assay [1], in assay [2], in assay [3] and in assay [4] was “inactive” in each case.
With `COc1ccc(C(=O)/C=C/c2ccc(O)cc2)c(O)c1CC=C(C)C`, the Potency result in assay [1], in assay [2], in assay [3] and in assay [4] was “inactive” throughout.
On to `CCCC(=O)OCc1ccccc1`, for which the Potency entry in assay [1], in assay [2], in assay [3] and in assay [4] was “inactive” in each case.
Consider `CC(C)(O)c1cc2nc(-c3cnc(N)nc3)nc(N3CCOCC3)c2s1`, for which the Potency in assay [1] was 0.385 µM (active); in assay [2], 0.193 µM (active); in assay [3] it was 0.769 µM (active); in assay [4] it was 0.611 µM (active).
The matching figures for `C=C(C=O)C[C@@H]1C[C@H](O)C2OC3C[C@]4(C)OC5/C=C\CC6OC7C(CC=CCC6OC5CCCC4OC3CC2O1)OC1CC2OC3CC(=O)OC3C[C@@H](C)C[C@@]2(C)OC1C[C@@H]7C` (stereo not given in full): “inactive”, “inactive”, “inactive” and “inactive”.
The matching figures for `CC(C)C1=CC2=CC[C@@H]3[C@](C)(CCC[C@@]3(C)C(=O)O)[C@H]2CC1`: “inactive”, “inactive”, “inactive” and “inactive”.
The matching figures for `COc1cc2c(c(OC)c1CC=C(C)C)C[C@H](c1ccc(O)cc1O)CO2`: “inactive”, “inactive”, “inactive” and “inactive”.
In the case of `O=c1[nH]cnc2c1ncn2C1OCC(O)C(O)C1O` (stereo not given), the Potency result in assay [1], in assay [2], in assay [3] and in assay [4] was “inactive” throughout.
`CCC(C)(C)O`: the Potency entry in assay [1], in assay [2], in assay [3] and in assay [4] was “inactive” throughout.
